In PubChem BioAssay (NCI) one finds growth data, which are given here for 16 molecules.

Among the test systems are T-47D breast; BT-549 breast; MDA-MB-435 melanoma; SW-620 colon; MCF7 breast; HCT-116 colon; HCC-2998 colon; KM12 colon.
Test in all cases: NCI-60 one-dose screen, 48 h (100 = growth as untreated, 0 = no growth, -100 = all killed)
Holding throughout (conditions): 10 µM unless noted

The panel holds about 83,000 compounds, 20% with a hit somewhere; the sample as a whole holds those more often.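 Percent growth is the endpoint: 0 to 100 indicates growth inhibition (40 means 60% inhibition), 0 means no net growth, and negative values indicate cell death.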 Unmarked numbers belong to inactive results. Calls of active or inactive are those of the source. How the source made its calls: active means growth percent below 10; inactive means the rest.

In the case of `CC(C)Oc1nc2c(c(=O)n(C)c(=O)n2C)n1C`, the growth in the experiment on T-47D breast was 90.3%; with BT-549 breast it was 109%; in the experiment on MDA-MB-435 melanoma, 105%; in the experiment on SW-620 colon, 102%; in the experiment with MCF7 breast, 95.2%; with HCT-116 colon, 101%. Moreover, the growth with HCC-2998 colon was 101%; in the experiment on KM12 colon it was 105%.
For `Cc1ccc2cnc(N)c(C#Cc3cncc(C(=O)Nc4ccc(CN5CCN(C)CC5)c(C(F)(F)F)c4)c3)c2c1`, the growth was -65.2% (active) in the experiment with T-47D breast; -75.1% (active) in the experiment with BT-549 breast; -96.6% (active) in the experiment with MDA-MB-435 melanoma; -86.1% (active) in the experiment with SW-620 colon; -85.8% (active) in the experiment on MCF7 breast; -36.1% (active) with HCT-116 colon. For the same molecule, the values for the growth in the experiment with HCC-2998 colon and in the experiment on KM12 colon were -82.9% (active) and -82.6% (active), respectively.
On to `COc1cc2cc(COc3nccc(-c4ccc(Cl)cc4)n3)c(=O)[nH]c2cc1OC`, for which the growth is 85.5% in the experiment with T-47D breast; 86.4% in the experiment on BT-549 breast; 65.6% with MDA-MB-435 melanoma; 36.5% in the experiment with SW-620 colon; 46.3% in the experiment on MCF7 breast; 53.4% with HCT-116 colon. In addition, the values for the growth in the experiment on HCC-2998 colon and in the experiment with KM12 colon were 11.7% and 76.2%, respectively.
Turning to `COc1cc(-c2cc(-c3nc4ccc(Cl)cc4[nH]3)[nH]n2)cc(OC)c1OC`, the growth is 0.183% (active) in the experiment on T-47D breast; 22.4% in the experiment with BT-549 breast; 39.5% in the experiment with MDA-MB-435 melanoma; 78.7% in the experiment on SW-620 colon; 47% with MCF7 breast; 49.4% in the experiment on HCT-116 colon. Moreover, the values for the growth in the experiment on HCC-2998 colon and with KM12 colon were 89% and 47%, respectively.
Regarding `OC(c1cc(-c2ccccc2)nc2ccc(Cl)cc12)C1CCCCN1` (stereo not drawn), the growth is 19.9% in the experiment with T-47D breast; 91.5% in the experiment with BT-549 breast; 42.6% in the experiment on MDA-MB-435 melanoma; 21.2% with SW-620 colon; -41% (active) in the experiment with MCF7 breast; 33.4% in the experiment with HCT-116 colon. In addition, the growth in the experiment with HCC-2998 colon was -87.7% (active); in the experiment with KM12 colon it was 6.52% (active).
As to `O=C(Cc1ccccc1)c1ccc(Cl)cc1`, the growth is 91.1% in the experiment on T-47D breast; 106% in the experiment with BT-549 breast; 94.3% in the experiment on MDA-MB-435 melanoma; 99% in the experiment on SW-620 colon; 95.6% in the experiment with MCF7 breast; 93.2% in the experiment with HCT-116 colon. The values for the growth in the experiment with HCC-2998 colon and in the experiment on KM12 colon were 99% and 101%, respectively.
As to `CCOC(=O)c1c2c(n3ccc(NC(=O)CCN4CCCCC4)cc13)C(=O)c1ncccc1C2=O`, the growth is 44.6% in the experiment on T-47D breast; 58.5% in the experiment on BT-549 breast; -61.8% (active) in the experiment on MDA-MB-435 melanoma; -20.2% (active) in the experiment with SW-620 colon; -61.1% (active) with MCF7 breast; -61.1% (active) in the experiment with HCT-116 colon. Also, the growth in the experiment on HCC-2998 colon is -66% (active); in the experiment on KM12 colon it was -75.6% (active).
As for `CC(C)CC(CC1=CCC2CC1C2(C)C)C1=C(O)C(C)(C)C(=O)C(C)(C)C1=O` (stereo not drawn), the growth was 4.63% (active) in the experiment with T-47D breast; -6.03% (active) with BT-549 breast; 11% with MDA-MB-435 melanoma; 14.2% in the experiment on SW-620 colon; 7.94% (active) with MCF7 breast; 6.3% (active) in the experiment on HCT-116 colon. Also, the growth in the experiment with HCC-2998 colon is 17.6%; with KM12 colon it was 9.6% (active).
`Cc1nc2sc(C(=O)Nc3cccc4c3OCCO4)c(N)c2cc1C(C)O` (stereo not drawn): the growth with T-47D breast was -13.2% (active); with BT-549 breast, 56.1%; in the experiment on MDA-MB-435 melanoma, -39.2% (active); with SW-620 colon it was 22.4%; in the experiment with MCF7 breast, 11.2%; with HCT-116 colon, 31.3%. The figures for the growth with HCC-2998 colon and in the experiment with KM12 colon were 66.5% and 20.7%, respectively.
For the molecule `CCCCCCCCCCCCNC(=O)[C@H]1CSC(c2ccc(OC)c(F)c2)N1` (stereo partly drawn), the growth in the experiment on T-47D breast was -68.9% (active); with BT-549 breast, -84.3% (active); with MDA-MB-435 melanoma it was -92% (active); with SW-620 colon, -70.4% (active); with MCF7 breast, -68.1% (active); in the experiment with HCT-116 colon, -88.7% (active). For the same molecule, the figures for the growth in the experiment with HCC-2998 colon and in the experiment with KM12 colon were -83.6% (active) and -84.6% (active), respectively.
For `O=C(O)c1cn(C2CC2)c2cc(N3CCN(Cc4nc5c(cnn5-c5ccc([N+](=O)[O-])cc5)c(=O)[nH]4)CC3)c(F)cc2c1=O`, the growth with T-47D breast was 104%; in the experiment on BT-549 breast it was 96.1%; in the experiment with MDA-MB-435 melanoma it was 100%; with SW-620 colon, 105%; in the experiment on MCF7 breast, 91.5%; in the experiment on HCT-116 colon, 99.8%. Also, the results for the growth in the experiment with HCC-2998 colon and with KM12 colon were 112% and 107%, respectively.
With `COc1ccc(-c2nc(Nc3cc(C)[nH]n3)c3ccccc3n2)cc1`, the growth in the experiment on T-47D breast was 28.6%; with BT-549 breast, 51.7%; in the experiment with MDA-MB-435 melanoma, 26.6%; in the experiment on SW-620 colon, 35.4%; with MCF7 breast, 22.1%; with HCT-116 colon it was 29.5%. The figures for the growth in the experiment on HCC-2998 colon and in the experiment on KM12 colon were 74.2% and 18.3%, respectively.
For the molecule `COc1ccc(-c2csc(NC(=O)CN3CCN(c4cc5c(cc4F)c(=O)c(C(=O)O)cn5C4CC4)CC3)n2)cc1`, the growth is 16.6% with T-47D breast; 9.62% (active) in the experiment on BT-549 breast; 14.4% in the experiment with MDA-MB-435 melanoma; 16% in the experiment on SW-620 colon; 12.8% in the experiment with MCF7 breast; 9.62% (active) in the experiment with HCT-116 colon. The growth in the experiment with HCC-2998 colon is 36.4%; in the experiment with KM12 colon, 15.3%.
For `CC(C)(C)c1nn(-c2ccccc2)c2c1CC1(CN2Cc2ccc3c(c2)OCO3)C(=O)c2ccccc2C1=O`, the growth with T-47D breast is 94.6%; with BT-549 breast, 101%; in the experiment on MDA-MB-435 melanoma, 106%; in the experiment on SW-620 colon, 101%; in the experiment with MCF7 breast, 97.9%; in the experiment on HCT-116 colon, 88.9%. Moreover, the growth is 96.9% in the experiment on HCC-2998 colon and 105% in the experiment on KM12 colon.
Turning to `COc1cccc2c1C(=O)c1c(O)c3c(c(O)c1C2=O)C[C@@](O)(/C(C)=N/NC(=O)c1ccc(Cl)cc1)C[C@@H]3OC1CC(N)C(O)C(C)O1` (stereo partly drawn), the growth with T-47D breast is -11.6% (active); with BT-549 breast, -45.3% (active); with MDA-MB-435 melanoma, -87.3% (active); in the experiment on SW-620 colon, -36.6% (active); in the experiment with MCF7 breast, -13.8% (active); with HCT-116 colon, 7.54% (active). Also, the growth was -45% (active) in the experiment with HCC-2998 colon and -26.2% (active) in the experiment on KM12 colon.
Turning to `O=C1Nc2ccccc2/C1=C/C(=N/c1nnc(-c2ccccc2)s1)c1ccccc1`, the growth with T-47D breast was 73.7%; in the experiment with BT-549 breast, 66.4%; with MDA-MB-435 melanoma, 51.6%; in the experiment on SW-620 colon, -5.52% (active); in the experiment with MCF7 breast, 36.9%; in the experiment on HCT-116 colon, -51.9% (active). For the same molecule, the figures for the growth with HCC-2998 colon and in the experiment with KM12 colon were 104% and 87.7%, respectively.
